For some of these results: Measured potencies and affinities stand elsewhere.
How the values were obtained:
Design in all cases: scale not given: direction of the effect not stated beside the values
[1] = molecular target: Protein translocase subunit SecA (Escherichia coli (strain K12)) (UniProt P10408); assay: Assay to Identify E. coli SecA ATPase Inhibitors; assay type: functional; settings: 30 µM
[2] = molecular target: T1, Ubiquitin-activating enzyme e1, putative (Leishmania donovani (strain BPK282A1)) (UniProt E9BSI1); assay: Leishmania donovani Ubiquitin Activating Enzyme (LdE1); assay type: functional; settings: 30 µM
T1 sequence (whole entry): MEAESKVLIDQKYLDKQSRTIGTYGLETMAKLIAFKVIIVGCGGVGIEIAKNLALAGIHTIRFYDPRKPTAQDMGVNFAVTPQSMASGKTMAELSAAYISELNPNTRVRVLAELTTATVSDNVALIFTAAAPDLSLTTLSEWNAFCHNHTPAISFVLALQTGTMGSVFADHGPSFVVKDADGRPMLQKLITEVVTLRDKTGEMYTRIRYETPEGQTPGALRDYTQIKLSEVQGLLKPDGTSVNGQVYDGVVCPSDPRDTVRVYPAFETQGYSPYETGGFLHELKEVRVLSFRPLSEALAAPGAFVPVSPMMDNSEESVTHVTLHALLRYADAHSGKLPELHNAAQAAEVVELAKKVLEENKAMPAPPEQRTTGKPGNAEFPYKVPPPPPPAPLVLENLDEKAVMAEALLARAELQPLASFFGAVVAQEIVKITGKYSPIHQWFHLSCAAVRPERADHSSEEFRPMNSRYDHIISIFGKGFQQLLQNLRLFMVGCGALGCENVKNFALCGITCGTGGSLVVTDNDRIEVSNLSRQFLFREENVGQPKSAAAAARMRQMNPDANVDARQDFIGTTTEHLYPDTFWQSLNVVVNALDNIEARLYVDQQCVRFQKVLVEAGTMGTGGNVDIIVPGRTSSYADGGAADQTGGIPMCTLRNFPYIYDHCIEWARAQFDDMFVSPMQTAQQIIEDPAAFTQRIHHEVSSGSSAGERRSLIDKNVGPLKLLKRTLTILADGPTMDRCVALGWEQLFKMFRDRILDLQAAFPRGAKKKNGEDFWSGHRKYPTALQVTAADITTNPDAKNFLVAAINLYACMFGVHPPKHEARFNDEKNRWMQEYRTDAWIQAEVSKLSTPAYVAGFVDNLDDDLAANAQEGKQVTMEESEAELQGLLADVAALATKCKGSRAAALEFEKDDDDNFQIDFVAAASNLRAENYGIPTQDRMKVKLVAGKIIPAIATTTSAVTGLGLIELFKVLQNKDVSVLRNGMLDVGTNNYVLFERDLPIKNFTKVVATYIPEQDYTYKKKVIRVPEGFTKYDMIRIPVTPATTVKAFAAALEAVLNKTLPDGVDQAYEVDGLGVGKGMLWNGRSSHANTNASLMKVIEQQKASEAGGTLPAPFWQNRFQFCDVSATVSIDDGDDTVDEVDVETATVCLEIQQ

[3] = molecular target: AMP-activated protein kinase, AMPK (Homo sapiens) (UniProt P54646+O43741+P54619+Q9UGJ0+Q9Y478+Q13131+Q9UGI9); assay: AMP-dependent Kinase enzyme assay. An in vitro enzyme assay that detects ADP turnover that is directly proportional to AMPK activity. This uses naive AMPK that is activated during the assay with MK-8722; assay type: functional; settings: 30 µM
[4] = molecular target: Sialic acid-binding Ig-like lectin 9 (Homo sapiens) (UniProt Q9Y336); assay: Hs-Siglec9 ALPHAscreen SOP 20170721; settings: 10 µM
Sialic acid-binding Ig-like lectin 9 (Homo sapiens), sequence (Q9Y336 whole entry): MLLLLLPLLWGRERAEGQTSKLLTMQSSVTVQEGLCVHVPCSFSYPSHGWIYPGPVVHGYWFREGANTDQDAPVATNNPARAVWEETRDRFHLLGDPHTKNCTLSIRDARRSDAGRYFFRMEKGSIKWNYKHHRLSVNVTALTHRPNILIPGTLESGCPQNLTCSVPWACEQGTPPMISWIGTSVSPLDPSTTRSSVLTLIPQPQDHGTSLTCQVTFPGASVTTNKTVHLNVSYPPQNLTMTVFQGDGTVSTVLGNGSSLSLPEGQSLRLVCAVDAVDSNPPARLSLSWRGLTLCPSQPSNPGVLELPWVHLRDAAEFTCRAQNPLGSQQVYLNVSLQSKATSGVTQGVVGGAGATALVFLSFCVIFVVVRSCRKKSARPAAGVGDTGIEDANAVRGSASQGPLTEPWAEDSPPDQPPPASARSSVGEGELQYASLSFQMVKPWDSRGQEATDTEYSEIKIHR

Trypanosoma cruzi = assay: Trypanosoma cruzi phosphomannomutase and mannose-1-phosphate guanylyltransferase assay; assay type: functional; settings: 10 µM
[5] = molecular target: T2, Arginase-2, mitochondrial (Homo sapiens) (UniProt P78540); assay: in vitro enzyme assay to detect the production of urea directly proportional to the activity of Arginase II; assay type: functional; settings: 33.3 µM; note: in the data most compounds retested in dose-response had high values
T2 sequence (whole entry): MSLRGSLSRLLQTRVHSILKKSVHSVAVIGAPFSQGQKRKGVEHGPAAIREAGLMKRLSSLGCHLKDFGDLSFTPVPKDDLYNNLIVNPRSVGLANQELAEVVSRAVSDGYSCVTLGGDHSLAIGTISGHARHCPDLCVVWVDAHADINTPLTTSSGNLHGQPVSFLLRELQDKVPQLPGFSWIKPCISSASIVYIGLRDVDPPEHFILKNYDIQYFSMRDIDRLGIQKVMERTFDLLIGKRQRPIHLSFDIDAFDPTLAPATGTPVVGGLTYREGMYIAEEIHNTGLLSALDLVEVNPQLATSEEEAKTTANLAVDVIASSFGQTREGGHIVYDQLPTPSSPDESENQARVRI

[6] = molecular target: T3, Proteasome subunit beta (Trypanosoma cruzi) (UniProt O96673); assay: Trypanosoma cruzi proteasome chymotrypsin-like activity (TcProtChymo) assay.; note: in the data most compounds retested in dose-response had high values; assay type: functional; settings: 9.37 µM
T3 sequence (whole entry): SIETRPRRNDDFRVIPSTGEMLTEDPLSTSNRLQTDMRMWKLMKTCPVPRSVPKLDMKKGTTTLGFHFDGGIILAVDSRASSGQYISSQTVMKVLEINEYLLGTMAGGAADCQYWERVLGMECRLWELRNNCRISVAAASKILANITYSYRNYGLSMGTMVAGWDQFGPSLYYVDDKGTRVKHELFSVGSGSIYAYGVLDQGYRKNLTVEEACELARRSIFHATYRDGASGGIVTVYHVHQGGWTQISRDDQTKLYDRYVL

Homo sapiens = species: Homo sapiens; assay: To identify inhibition of the IFN signalling (Jak-Stat) pathway via expression of an eGFP reporter gene under the control of an IFN-stimulated response element (ISRE) containing MxA promoter.; assay type: functional; settings: 30 µM
[7] = molecular target: T4, Tyrosyl-tRNA synthetase, putative (Trypanosoma cruzi (strain CL Brener)) (UniProt Q4DSP6); assay: Trypanosoma cruzi tyrosyl tRNA synthetase (TcYRS) _High Tyrosine SOP; assay type: functional; settings: 30 µM; note: in the data most compounds retested in dose-response had high values
T4 sequence (whole entry): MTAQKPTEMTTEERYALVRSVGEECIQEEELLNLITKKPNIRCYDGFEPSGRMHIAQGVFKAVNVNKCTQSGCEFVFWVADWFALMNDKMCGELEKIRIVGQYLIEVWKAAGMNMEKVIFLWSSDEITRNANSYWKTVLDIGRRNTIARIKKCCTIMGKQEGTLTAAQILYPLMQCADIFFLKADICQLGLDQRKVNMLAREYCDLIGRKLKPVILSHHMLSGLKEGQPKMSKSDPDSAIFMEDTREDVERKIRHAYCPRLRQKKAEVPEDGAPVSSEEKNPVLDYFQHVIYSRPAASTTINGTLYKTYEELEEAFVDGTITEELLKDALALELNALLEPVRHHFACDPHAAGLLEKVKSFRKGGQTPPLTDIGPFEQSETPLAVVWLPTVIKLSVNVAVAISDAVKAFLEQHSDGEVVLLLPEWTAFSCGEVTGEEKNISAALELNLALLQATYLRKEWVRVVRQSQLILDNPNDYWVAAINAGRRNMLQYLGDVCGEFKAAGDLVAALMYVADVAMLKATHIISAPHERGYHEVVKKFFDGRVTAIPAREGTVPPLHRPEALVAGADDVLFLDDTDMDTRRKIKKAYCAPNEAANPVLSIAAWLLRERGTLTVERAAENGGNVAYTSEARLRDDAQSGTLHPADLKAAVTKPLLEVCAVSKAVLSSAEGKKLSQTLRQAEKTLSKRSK

[8] = molecular target: T4, Tyrosyl-tRNA synthetase, putative (Trypanosoma cruzi (strain CL Brener)); assay: Trypanosoma cruzi tyrosyl tRNA synthetase (TcYRS) SOP; assay type: functional; settings: 30 µM
[9] = molecular target: Chromo domain-containing protein 1 (Saccharomyces cerevisiae (strain ATCC 204508 / S288c) (Baker's yeast)) (UniProt P32657); assay: ScCHD-1 Enzyme Inhibition Assay; assay type: functional; settings: 30 µM; note: in the data most compounds retested in dose-response had high values
Chromo domain-containing protein 1 (Saccharomyces cerevisiae (strain ATCC 204508 / S288c) (Baker's yeast)), sequence (P32657 whole entry, the tested form may be a part): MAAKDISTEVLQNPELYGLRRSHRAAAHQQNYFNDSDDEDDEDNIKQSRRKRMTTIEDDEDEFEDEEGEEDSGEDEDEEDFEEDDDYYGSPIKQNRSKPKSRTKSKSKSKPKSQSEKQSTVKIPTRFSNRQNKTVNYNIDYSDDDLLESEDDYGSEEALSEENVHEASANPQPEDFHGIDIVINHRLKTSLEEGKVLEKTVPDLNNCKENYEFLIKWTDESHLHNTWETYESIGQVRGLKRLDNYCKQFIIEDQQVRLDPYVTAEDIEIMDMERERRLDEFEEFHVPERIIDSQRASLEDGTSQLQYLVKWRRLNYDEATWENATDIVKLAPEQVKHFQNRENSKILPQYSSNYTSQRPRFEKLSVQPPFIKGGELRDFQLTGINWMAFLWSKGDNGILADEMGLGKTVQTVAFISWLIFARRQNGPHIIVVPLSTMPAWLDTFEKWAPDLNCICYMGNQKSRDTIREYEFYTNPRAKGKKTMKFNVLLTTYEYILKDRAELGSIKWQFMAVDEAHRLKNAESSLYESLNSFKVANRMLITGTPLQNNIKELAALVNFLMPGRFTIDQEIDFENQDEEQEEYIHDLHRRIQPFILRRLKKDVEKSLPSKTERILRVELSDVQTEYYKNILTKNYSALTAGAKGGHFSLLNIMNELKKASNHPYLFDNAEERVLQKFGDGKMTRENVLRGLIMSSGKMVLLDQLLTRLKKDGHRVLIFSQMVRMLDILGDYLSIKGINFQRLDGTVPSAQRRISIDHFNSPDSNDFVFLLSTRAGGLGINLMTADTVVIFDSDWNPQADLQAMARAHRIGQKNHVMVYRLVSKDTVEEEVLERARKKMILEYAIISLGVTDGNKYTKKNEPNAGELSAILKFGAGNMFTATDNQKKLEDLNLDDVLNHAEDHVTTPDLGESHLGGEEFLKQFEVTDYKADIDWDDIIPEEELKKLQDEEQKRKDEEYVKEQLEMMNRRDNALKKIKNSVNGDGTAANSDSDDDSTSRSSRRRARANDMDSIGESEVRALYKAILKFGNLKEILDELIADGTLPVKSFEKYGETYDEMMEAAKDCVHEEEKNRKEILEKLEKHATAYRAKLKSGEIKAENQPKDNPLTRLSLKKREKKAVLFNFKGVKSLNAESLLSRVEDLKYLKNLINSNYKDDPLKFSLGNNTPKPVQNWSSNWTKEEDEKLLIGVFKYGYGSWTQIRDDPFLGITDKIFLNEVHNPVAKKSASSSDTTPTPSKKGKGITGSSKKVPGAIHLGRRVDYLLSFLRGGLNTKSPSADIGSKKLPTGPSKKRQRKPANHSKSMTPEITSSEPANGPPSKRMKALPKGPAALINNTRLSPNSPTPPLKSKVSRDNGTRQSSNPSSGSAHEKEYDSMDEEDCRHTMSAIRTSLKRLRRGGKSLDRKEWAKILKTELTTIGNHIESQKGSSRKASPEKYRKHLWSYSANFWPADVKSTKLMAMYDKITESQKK

Protein translocase subunit SecA (Escherichia coli (strain K12)), sequence (P10408 whole entry): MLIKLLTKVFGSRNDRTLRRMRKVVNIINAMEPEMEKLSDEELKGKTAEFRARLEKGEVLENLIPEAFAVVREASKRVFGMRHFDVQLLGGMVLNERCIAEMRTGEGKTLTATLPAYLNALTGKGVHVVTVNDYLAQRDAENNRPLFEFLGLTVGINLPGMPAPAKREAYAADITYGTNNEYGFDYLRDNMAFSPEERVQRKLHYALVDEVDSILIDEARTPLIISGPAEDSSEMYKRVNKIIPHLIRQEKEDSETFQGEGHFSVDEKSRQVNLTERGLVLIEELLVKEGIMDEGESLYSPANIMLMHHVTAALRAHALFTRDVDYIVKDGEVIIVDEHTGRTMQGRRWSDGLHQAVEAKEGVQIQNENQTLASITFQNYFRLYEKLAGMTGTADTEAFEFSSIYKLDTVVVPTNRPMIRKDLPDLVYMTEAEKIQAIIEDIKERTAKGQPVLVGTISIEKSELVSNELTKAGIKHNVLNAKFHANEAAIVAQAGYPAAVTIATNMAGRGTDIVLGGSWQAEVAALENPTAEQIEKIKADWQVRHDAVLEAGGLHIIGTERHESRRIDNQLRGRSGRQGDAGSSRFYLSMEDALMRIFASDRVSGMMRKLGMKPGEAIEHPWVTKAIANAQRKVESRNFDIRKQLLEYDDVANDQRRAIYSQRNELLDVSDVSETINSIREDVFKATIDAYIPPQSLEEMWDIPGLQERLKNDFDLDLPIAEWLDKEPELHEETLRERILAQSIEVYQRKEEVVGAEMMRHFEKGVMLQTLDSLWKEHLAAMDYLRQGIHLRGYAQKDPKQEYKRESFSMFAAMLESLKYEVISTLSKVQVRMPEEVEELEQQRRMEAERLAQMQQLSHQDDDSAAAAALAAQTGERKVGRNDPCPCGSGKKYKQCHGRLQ

SMILES	Percent Effect [1]	Percent Effect [2]	Percent Effect [3]	Percent Effect [4]	Percent Effect (Trypanosoma cruzi)	Percent Effect [5]	Percent Effect [6]	Percent Effect (Homo sapiens)	Percent Effect [7]	Percent Effect [8]	Percent Effect [9]
CN(CCc1ccccc1)Cc1cc(C(=O)N2CCCC2(C)C)no1	8.96%	13.7%	-8.24%	6.18%	-2.38%	-17.6%	11%	33.7%	8.33%	11.1%	-0.0446%
CNC(=O)CS(=O)(=O)Cc1coc(-c2ccc(F)cc2)n1	-2.82%	5.41%	-2.17%	1.48%	3.67%	2.38%	7.59%	-3.27%	5.82%	12.2%	-1.98%
Cc1cc(-c2cnc(N3CCCC(C)C3)nc2-c2cccnc2C)on1 (stereo unspecified)	-7.33%	1.35%	6.26%	-5.16%	-5.93%	-5.34%	8.74%	59.4%	-8.6%	-3.9%	-22.2%
CCn1ccnc1CN1CCN(Cc2ccccn2)CC1C (stereo unspecified)	1.15%	5.41%	-1.29%	3.52%	-3.91%	5.42%	9.04%	12.7%	8.91%	13.4%	14%
Cn1ccnc1CN1CCC2(CC(=O)N(c3cccc(F)c3)C2)C1 (stereo unspecified)	1.4%	10.4%	15%	-4.43%	-7.2%	7.1%	14.8%	6.27%	7.41%	14.1%	-7.71%
c1ccc2oc(NC3CCCN(Cc4noc(C5CC5)n4)C3)nc2c1 (stereo unspecified)	-1.73%	-5.41%	-1.19%	-0.829%	4.63%	3.81%	7.93%	-1.13%	2.65%	4.88%	5.42%
CCN1CCn2c(C)cnc2C12CCN(C(=O)CC(C)C)CC2	-1.23%	10.7%	6.38%	-1.92%	-4.83%	-59%	18.1%	1.06%	0%	5%	-5.61%
CCN1CCOC(CNCc2ccccc2OCc2ccccn2)C1 (stereo unspecified)	-2.71%	5.26%	-13%	-5.97%	-4.39%	3.24%	9.56%	9.07%	6.4%	13.6%	-8.14%
CC(C)(C)c1ncc(C(=O)NCCS(N)(=O)=O)s1	-6.98%	2.63%	-2.41%	7.37%	0.654%	-2.88%	-6.01%	-5.3%	6.4%	11.1%	2.8%
CCCc1nnsc1C(=O)NCC1CCN(S(C)(=O)=O)CC1	-4.49%	16.4%	-9.31%	9.94%	1.57%	0.455%	20.1%	9.73%	7.53%	17.5%	-6.78%
c1ccc(-c2nc(CN3CCCC(Cn4cncn4)C3)co2)cc1 (stereo unspecified)	-0.495%	29.1%	-4%	-3.43%	1.54%	-5.81%	18.2%	14.8%	6.25%	10.1%	-13.6%
